This is a sample that favours compounds with a hit; in the whole collection about 21% have one here.
Shiga toxin inh: blocks Shiga toxin action in Vero cells; hit rate 9.2% among 290,000; Vero cells, Shiga toxin protein synthesis inhibition reporter; inhibition, % at 38.7 µM; in the data active = inhibition mostly above about 28%, no sharp cut-off; inactive = mostly below about 43%
AMA1 RON2 block: AMA1-RON2 (P. falciparum) interaction inhibition. AID 720542. hit rate 0.2% among 360,000. AlphaScreen AMA1-biotinylated RON2 peptide binding. Potency, µM (titrated, usually from 58.2 µM), most hits filed as inhibitors; note: nearly all actives have a fitted effect of over 45% in size
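AMA1 (3D7) with his tag at 25 nM final met compounds first, then biotinylated RON2 peptide at 25 nM; detection used donor plus acceptor beads, 10 µg/mL apiece, read by AlphaScreen after 30 min at room temperature.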
Pf growth 96h: P. falciparum growth inhibition at 96 hour, primary screen for plastid delayed-death inhibitors; P. falciparum luciferase reporter growth, 96 h; Potency, µM (top dose mostly 28.7 µM), most hits filed as inhibitors; hit rate 6.9% among 320,000
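Delayed-death screen, second-generation endpoint: infected erythrocytes, 2% hematocrit, 0.05% parasitemia final; 96 hours at 37 C, 5% CO2; luciferase detection reagent; luminescence decrease equals reduced growth.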
HCV inhibitor: blocks hepatitis C virus; Huh7.5.1 HCVcc-Cre infection, luciferase reporter, 44 h; Potency, µM (titrated, usually from 41.8 µM), usual class: inhibitors; hit rate 3.4% among 340,000
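1,000 cells/well; 4 h culture; + compound; + HCVcc-Cre (~0.5 moi); 44 h; luciferase substrate, RT 15 min; read 15 sec.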
Pf growth 48h: P. falciparum growth inhibition at 48 hours (one generation). AID 504832. hit rate 5.9% among 310,000. Potency, µM (titrated, usually from 28.7 µM), usual class: inhibitors. P. falciparum luciferase growth in erythrocytes, 48 h
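Cell-based growth assay: transgenic P. falciparum expressing firefly luciferase, cultured in red cells within RPMI 1640 containing 0.5% w/v Albumax, 24 mM bicarbonate and gentamycin. A drop in luciferase activity indicates inhibition.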
CHX counter: affects cycloheximide protein synthesis inhibition readout, counter-screen. cell reporter, cycloheximide protein synthesis inhibition counterscreen. max response, %. hit rate 12% among 300,000; in the data active = max response mostly above about 13%, no sharp cut-off; inactive = mostly below about 14%; note: read at 38.3 µM for the half of the compounds with a filed dose
Each line names hits and unclear results; the compound was inactive in the other large screens. Unless noted, calls come from the whole dose curve; as a rule, active = well fitted curve in the direction sought with a large enough effect; inconclusive = small, poorly fitted or top-dose-only effect, or another doubt; inactive = no such curve, though single readings can be large; an effect the other way counts as inactive or inconclusive.

COc1ccc(CCNC(=O)CN(C)S(=O)(=O)c2cccs2)cc1	none (no result: Shiga toxin inh, CHX counter)
COc1c(-c2ccc(O)c(O)c2)oc2cc(O)cc(O)c2c1=O	AMA1 RON2 block inconclusive, CHX counter active
CCc1ccc(-c2csc(NC(=O)C3CCCO3)c2C(=O)OC(C)C)cc1 (stereo not drawn)	Pf growth 96h inconclusive, HCV inhibitor inconclusive, Pf growth 48h inconclusive
CON(C)C(=O)Nc1ccc(Cl)cc1	CHX counter 11.5 (no result: Pf growth 96h)
Cc1ccc(-c2noc(CCC(=O)NC3CC3)n2)cc1	CHX counter 19.8
Cc1nnc(NC(=O)c2cccc(F)c2)s1	Pf growth 96h inconclusive
COc1ccc(-c2nnc(Nc3ccc(OC)c(C(=O)N4CCCCC4)c3)c3ccccc23)cc1	Pf growth 96h inconclusive, HCV inhibitor inconclusive, Pf growth 48h 5.2µM
Cc1ccc(-n2[nH]c(C)c(/C=N/NC(=O)c3ccc(O)cc3O)c2=O)cc1	Shiga toxin inh 73, Pf growth 96h inconclusive, HCV inhibitor inconclusive, Pf growth 48h inconclusive, CHX counter 25
CC1Cc2ccccc2N1C(=O)CSc1nc2cc3c(cc2cc1C#N)OCO3 (stereo not drawn)	Pf growth 96h inconclusive, HCV inhibitor inconclusive, Pf growth 48h inconclusive
CCCN(c1ccccc1C(=O)O)S(=O)(=O)c1ccc2c(c1)n(C)c(=O)n2C	Pf growth 96h 0.83µM
COc1ccccc1N(CC(O)CN(c1ccccc1)S(C)(=O)=O)S(=O)(=O)c1ccccc1 (stereo not drawn)	Pf growth 48h inconclusive
Nc1ccccc1C(=O)N1O[C@@H]2C=C[C@H]1CC2	none (no result: Shiga toxin inh, Pf growth 96h, Pf growth 48h, CHX counter)
Cc1nc(-c2ccccc2)sc1-c1ccnn1C	Shiga toxin inh 81, CHX counter 35
Cc1ccc(CN(C)C(=O)c2cc(COc3ccc(F)cc3Cl)on2)o1	Shiga toxin inh 49.6, Pf growth 48h 0.0928µM, CHX counter 31.5
CCOC(=O)COn1c(-n2nc(C)cc2C)nc2ccccc2c1=O	Pf growth 96h 1.5µM, Pf growth 48h 3.7µM
C=C1C(n2cnc3c(=O)[nH]c(N)nc32)C[C@H](O)[C@H]1CO (stereo partly drawn)	Pf growth 96h 6.01µM, Pf growth 48h inconclusive (no result: Shiga toxin inh, AMA1 RON2 block, HCV inhibitor, CHX counter)
Cc1c(C)n(Cc2ccc(F)cc2)c2ccc(C(=O)N3CCN(c4ccccn4)CC3)cc12	AMA1 RON2 block inconclusive, Pf growth 96h inconclusive
COC(=O)[C@@]1(Cc2ccc(F)cc2)[C@H]2c3cc(C(=O)N(C)C)n(CCF)c3C[C@H]2CN1C(=O)c1ccccc1	none (no result: Shiga toxin inh, Pf growth 96h, HCV inhibitor, Pf growth 48h, CHX counter)
CC(C)(C)S(=O)N1Cc2cn(Cc3ccccc3)c(=O)cc2[C@H]1CCO (stereo partly drawn)	none (no result: Shiga toxin inh, Pf growth 96h, Pf growth 48h, CHX counter)
CC1(C)Cc2cccc(OCC(=O)OCC(=O)Nc3ccc(S(N)(=O)=O)cc3)c2O1	none (no result: Shiga toxin inh, Pf growth 96h, HCV inhibitor, Pf growth 48h, CHX counter)
CCCCc1ccccc1NC(=S)NC1CCCC1	Pf growth 96h inconclusive, Pf growth 48h 9.28µM
Cc1ccc(CNC(=O)Cn2ncn3cccc3c2=O)cc1	Shiga toxin inh 23, CHX counter 21
CCC(=O)NC(=S)Nc1ccc(-c2nc3ccc(C)cc3s2)cc1	Shiga toxin inh 91, Pf growth 96h 12µM, CHX counter 40
Cc1noc(C)c1COc1ccccc1C(=O)N(C)CC(=O)Nc1ccc(F)c(F)c1F	Pf growth 96h inconclusive, HCV inhibitor inconclusive, Pf growth 48h inconclusive (no result: Shiga toxin inh, CHX counter)
CCCCCC1CCC(c2ccc(/C(N)=N/O)cc2)CC1 (stereo not drawn)	none
O=C(C1=C[C@H](c2ccc(Br)cc2)C[C@H](OCc2ccc(CO)cc2)O1)N1CCOCC1	none
O=C(CNC(=O)c1ccncc1)N/N=C/c1cccc([N+](=O)[O-])c1	Pf growth 96h inconclusive
O=C(c1ccccc1)c1cnc(Nc2ccc(Cl)c(Cl)c2)s1	none
Cc1nc(-c2cccc(NC(=O)C(C)Oc3ccccc3)c2)cs1 (stereo not drawn)	HCV inhibitor inconclusive
COc1ccc(/C(=N/O)C(C)(C)NO)cc1	Pf growth 96h 8.28µM (no result: Pf growth 48h)
COC(=O)c1sc(N2C(=O)C(O)=C(C(=O)c3ccc(C)o3)C2c2ccc([N+](=O)[O-])cc2)nc1C (stereo not drawn)	Shiga toxin inh 69, CHX counter 39
COc1ccccc1CNC(=O)C(C)n1nc(C)n2c(cc3occc32)c1=O (stereo not drawn)	none
CCN(C(=O)CN1C(=O)COc2ccc(S(=O)(=O)N3CCCCCC3)cc21)c1cccc(C)c1	Pf growth 96h inconclusive, HCV inhibitor inconclusive, Pf growth 48h 3.3µM
Cc1cccc(N2CCN(C(=O)c3ccc(NS(=O)(=O)c4ccc5[nH]c(=O)[nH]c5c4)cc3)CC2)c1C	Pf growth 96h 8.3µM, Pf growth 48h inconclusive
